Assay outcomes (PubChem BioAssay)
Shown are actives, neighbours in structure and some others; about 11% of the full set was active somewhere.
Sm TGR block: inhibitors of Schistosoma mansoni thioredoxin glutathione reductase. purified TGR, DTNB reduction, TNB absorbance 405 nm. Potency, µM (highest dose often 114 µM), hits mostly inhibitors. 360,000 compounds, 3% hits; further: nearly all actives have a fitted effect of over 60% in size
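Kinetic colorimetric format: TGR-catalysed, NADPH-driven DTNB reduction monitored via TNB absorbance. Enzyme dispensed at 20 nM; compound exposure 15 min at room temperature before reaction start.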
Pf growth 96h: inhibits malaria parasite growth, 96 h; P. falciparum luciferase reporter growth, 96 h; Potency, µM (titrated, usually from 28.7 µM), usual class: inhibitors; AID 504834; 320,000 compounds, 6.9% hits
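Compounds incubated with erythrocytes infected by luciferase-expressing P. falciparum (2% hematocrit, 0.05% parasitemia final) for 96 hours, 37 C in 5% CO2. Growth inhibition scored as decreased luciferase luminescence.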
AMA1 RON2 block: AMA1-RON2 (P. falciparum) interaction inhibition. AlphaScreen AMA1-biotinylated RON2 peptide binding. Potency, µM (top dose mostly 58.2 µM), hits mostly inhibitors. 360,000 compounds, 0.2% hits; further: nearly all actives have a fitted effect of over 45% in size
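AMA1 (3D7) with his tag at 25 nM final met compounds first, then biotinylated RON2 peptide at 25 nM; detection used donor plus acceptor beads, 10 µg/mL apiece, read by AlphaScreen after 30 min at room temperature.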
NS1 function inh: blocks influenza NS1 protein function; 270,000 compounds, 0.4% hits; AID 2326; Potency, µM (top dose mostly 46.1 µM); calls by dose curve; further: actives are rising curves; nearly all actives have a fitted effect of over 50% in size
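OD600 was taken as the measure of yeast growth restored by compound in an NS1-expressing S. cerevisiae strain. Cells had been washed out of glucose medium and diluted 1:100 into galactose -URA medium, pH 6.0.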
Pf growth 48h: inhibits P. falciparum growth in the first generation, 48 h; P. falciparum luciferase growth in erythrocytes, 48 h; Potency, µM (series often up to 28.7 µM), actives largely listed as inhibitors; 310,000 compounds, 5.9% hits; AID 504832
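Cell-based growth assay: transgenic P. falciparum expressing firefly luciferase, cultured in red cells within RPMI 1640 containing 0.5% w/v Albumax, 24 mM bicarbonate and gentamycin. A drop in luciferase activity indicates inhibition.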
Large screens that a line does not name were inactive. Unless noted, the call rests on the fitted dose curve; in most records, active means well fitted curve in the direction sought with a large enough effect; inconclusive means small, poorly fitted or top-dose-only effect, or another doubt; inactive means no such curve, though single readings can be large; an effect the other way counts as inactive or inconclusive.

COc1ccc([C@H]2CC(=O)C=C(c3ccccc3Oc3ccccc3)C2)cc1	Pf growth 96h inconclusive, Pf growth 48h 10.4µM (no result: NS1 function inh)
CN(CC(=O)Nc1ccc(Cl)cc1)C(=O)CCc1c[nH]c2ccccc12	none
Cc1ccc(Sc2ccc(NC(=O)CCl)cc2)cc1C	Sm TGR block inconclusive, Pf growth 96h 0.828µM, Pf growth 48h 1.47µM
COc1ccc(C2C(C#N)=C(N)N(c3cccnc3)C3=C2C(=O)CC(C)(C)C3)cc1OC (centres undefined)	Sm TGR block 45µM, Pf growth 96h inconclusive (no result: NS1 function inh)
CNC(=O)NC(=O)C(OC(=O)CCNS(=O)(=O)c1ccccc1)c1ccccc1 (centres undefined)	Pf growth 48h inconclusive
O=C(Cn1c(-c2ccccn2)nc2ccccc21)N/N=C/c1cccnc1	none
CC(=O)N1CCC(C(=O)Nc2cc(C)cc(C)c2)CC1	Pf growth 48h inconclusive
Cc1cccc(CCN2C(N(C)C)=NC[C@@H]2C)c1	none (no result: NS1 function inh)
CCCS(=O)(=O)N1CCC(C(=O)NCCN(C)Cc2ccccc2)CC1	Pf growth 96h 15µM
O=C(Cc1c(Cl)cccc1Cl)OCC(=O)N1CCN(C(=O)c2ccco2)CC1	none
CCOC(=O)CN(C(=O)COc1nc(-c2ccccc2)cc(C)c1C#N)c1cccc(OC)c1	Pf growth 96h 12µM, Pf growth 48h 7.4µM
COCCNc1nc(C(C)(C)C)nc2c1nnn2Cc1ccccc1Cl	Pf growth 48h 8.3µM
O=C(c1cccc2ccccc12)N1CCN(c2ccc([N+](=O)[O-])c(NCc3ccco3)c2)CC1	Pf growth 48h inconclusive
CCC(C)(C)NC(=O)C(c1ccccc1Cl)N(Cc1cccnc1)C(=O)CCC(=O)Nc1cc(C)on1 (centres undefined)	none
Cc1ccc(C(=O)NC(C)C(c2cccs2)N2CCCC2)s1 (centres undefined)	none
CCOC(=O)Cc1cnc(NC(=O)CSc2nc(C)cc(C)n2)s1	Pf growth 96h 10µM (no result: NS1 function inh)
CCN(CC(=O)Nc1c(F)cccc1F)C(=O)c1cc([N+](=O)[O-])ccc1N1CCCCC1	Pf growth 48h inconclusive (no result: NS1 function inh)
COc1ccc(/C=N/NC(=O)c2ccco2)cc1OCc1ccccc1	Pf growth 96h inconclusive, Pf growth 48h 8.28µM
O=c1c2ccccc2nc(C[n+]2ccccc2)n1-c1cccc(C(F)(F)F)c1	Pf growth 96h 12µM
Cc1sc2ccc3sccc3c2[n+]1C	Pf growth 96h 15µM
Cc1nc2nc(CNC(=O)c3cccc(F)c3)nn2c(C)c1CCC(=O)Nc1cccc(Cl)c1	none (no result: Pf growth 96h, AMA1 RON2 block, NS1 function inh, Pf growth 48h)
COc1ccc2c(c1)CC1(CN2C)C(=O)NC(=O)N(CCc2ccccc2)C1=O (centres undefined)	Sm TGR block 39.8µM
Cc1ccc(-n2ncc(C(=O)NCC3CCN(C4CCCC4)C3)c2C2CCN(C(=O)OC(C)(C)C)CC2)cc1C (centres undefined)	Sm TGR block inconclusive, Pf growth 96h 2.33µM, Pf growth 48h 13.1µM
COc1cccc(C2NC(=O)CCC2[N+](=O)[O-])c1OC (centres undefined)	none
CSc1ncccc1C(=O)N1CCCC(C(=O)c2cc(F)ccc2F)C1 (centres undefined)	Pf growth 96h 9.28µM
CNc1ccc(S(=O)(=O)NCC(=O)NCCCc2ccccc2)cc1[N+](=O)[O-]	Pf growth 96h inconclusive, Pf growth 48h inconclusive
CCOC(=O)c1c(-c2ccccc2)csc1NC(=O)CSc1nc(N)cc(N)n1	Pf growth 96h 3.3µM, NS1 function inh inconclusive
CCN(CC)S(=O)(=O)c1cccc(-c2nnc(SCC(=O)c3ccc(Cl)s3)n2C)c1	Pf growth 48h 13.1µM
C=CCN1C(=O)C(Cc2ccc(Br)cc2)S/C1=N\N=C\c1ccco1 (centres undefined)	Sm TGR block inconclusive, Pf growth 96h 11.7µM
CCOc1cccc(CN2CCCC(N3CCc4ccccc4C3)C2)c1O (centres undefined)	Sm TGR block inconclusive, Pf growth 48h 1.65µM
Cc1ccc(-c2cccc(C3CC=CC4C3C(=O)N(Cc3ccccc3)C4c3ccc(C(F)(F)F)cc3)c2)cc1 (centres undefined)	Pf growth 96h inconclusive, Pf growth 48h inconclusive
FC(F)(F)c1cccc(N2CCN(Cc3cccnc3)CC2)c1	Pf growth 96h 4.65µM, Pf growth 48h inconclusive
CC(C)N(c1ccccc1)c1ccc(NC(=O)CCl)cc1	Sm TGR block 14.1µM, Pf growth 96h 10.4µM, Pf growth 48h 10.4µM (no result: NS1 function inh)
CCC(C(=O)NCCCc1ccccc1)n1nc(C)c2c(C)n(-c3ccccc3)nc2c1=O (centres undefined)	none
Cn1cc(C(=O)c2ccc(Cl)cc2Cl)cc1C(=O)N/N=C(\N)COc1ccc(F)cc1	Pf growth 48h inconclusive (no result: Pf growth 96h)
Cc1cc(N(C(=O)c2ccco2)C(C(=O)NC2CCCCC2)c2ccccc2)ccc1-n1cnnn1 (centres undefined)	Pf growth 48h 9.3µM (no result: Pf growth 96h)
COc1cccc(C2=CC(c3ccc(N(C)C)cc3)n3nnnc3N2)c1 (centres undefined)	Sm TGR block inconclusive
CCCS(=O)(=O)N1CCCC(C(=O)NCCN(CC)c2ccccc2)C1 (centres undefined)	Pf growth 96h 13µM, Pf growth 48h inconclusive
Cc1ccc(-c2nnc(Nc3ccc(OC(F)(F)Cl)cc3)c3ccccc23)cc1S(=O)(=O)NC(C)(C)CO	none (no result: Pf growth 96h, AMA1 RON2 block, NS1 function inh, Pf growth 48h)
O=C(N/N=C\c1ccccc1OCc1ccccc1)c1ccco1	Pf growth 96h inconclusive, Pf growth 48h 8.28µM
CC(C)Oc1cccc(C(=O)C2CCCN(Cc3ccc4nonc4c3)C2)c1 (centres undefined)	none
CCN(c1ccccc1)S(=O)(=O)c1ccc(Cl)c(NC(=O)COC(=O)C2CC2C)c1 (centres undefined)	none (no result: NS1 function inh)
CCSc1sccc1C1C(C#N)=C(N)N(c2cccnc2)C2=C1C(=O)CC(C)(C)C2 (centres undefined)	Pf growth 96h inconclusive, Pf growth 48h inconclusive
Cc1ccc(-c2nnc(Nc3cccc(O)c3)c3ccccc23)cc1S(=O)(=O)NCC1CCCO1 (centres undefined)	none (no result: Pf growth 96h, AMA1 RON2 block, NS1 function inh, Pf growth 48h)
Cc1cc(C)nc(NS(=O)(=O)c2ccc(NC(=S)NC(=O)C(C)(C)C)cc2)n1	Sm TGR block inconclusive (no result: Pf growth 48h)
CCOc1ccc2c(c1)-c1c(ssc1=S)C(C)(C)N2	Pf growth 96h inconclusive, AMA1 RON2 block 18.9µM (no result: Pf growth 48h)
Nc1nc2c(ncn2CCC(CO)CO)c(=O)[nH]1	none (no result: Sm TGR block, AMA1 RON2 block, NS1 function inh)
CCOc1ccc(CCNC(=O)C2CCN(S(=O)(=O)N3CC(C)CC(C)C3)CC2)cc1OCC (centres undefined)	none
COc1ccc(S(=O)(=O)N2CCC(C(=O)NC3CCCCC3)CC2)cc1C	Pf growth 96h inconclusive
